{"source": "PubChem BioAssay (NCI)", "test": "NCI Yeast Anticancer Drug Screen. Data for the mlh1 rad18 strain (AID 175)", "conditions": "S. cerevisiae mlh1 rad18 strain growth inhibition, stronger effect = higher value", "experimental": "Growth inhibition of yeast strains with defined genetic alterations is measured as a screen for potential anti-cancer activity. Selected strains with alterations in DNA damage repair or cell cycle control were exposed to compounds and growth inhibition was measured relative to vehicle treated controls. The strain used in this assay is mlh1 rad18", "key": {"[1]": {"conditions": "at 5.0 µM (retest, dose inferred, filed as 0.5)"}, "[2]": {"conditions": "at 50.0 µM (retest, dose inferred, filed as 5.0)"}}, "note": "“And” between values parts separate entries of the source, which are not always exact repeats. Identical values can stand only once. Compounds without any hit were thinned out: in the full panel of roughly 79,000, 15% have a hit. Values without a mark were called inactive. The source made the active and inactive calls. Rule as the data show it: active = growth inhibition above about 70%; inactive = the rest."}
{"smiles": "CC(C)CNC(=O)C(C)O", "note": "(stereo unspecified)", "values": [{"measurement": "growth inhibition", "setting": "[1]", "value": 12, "unit": "%"}, {"measurement": "growth inhibition", "setting": "[2]", "value": 40, "unit": "%"}]}
{"smiles": "O=C1Nc2ccc(Br)cc2C1=O", "values": [{"measurement": "growth inhibition", "setting": "[1]", "value": -9, "unit": "%"}, {"measurement": "growth inhibition", "setting": "[2]", "value": "91% (active)"}, {"measurement": "growth inhibition", "setting": "at 50.0 µM", "value": "99.6% (active)"}]}
{"smiles": "COc1ccc2nc3c4c(nccc4c2c1)-c1ncccc1C3=O", "values": [{"measurement": "growth inhibition", "setting": "[1]", "value": "93% (active)"}, {"measurement": "growth inhibition", "setting": "[2]", "value": "97% (active)"}, {"measurement": "growth inhibition", "setting": "at 50.0 µM", "value": -43, "unit": "%"}]}
{"smiles": "CCSC(=O)c1ccc([N+](=O)[O-])o1", "values": [{"measurement": "growth inhibition", "setting": "[1]", "value": -9, "unit": "%"}, {"measurement": "growth inhibition", "setting": "[2]", "value": "99% (active)"}]}
{"smiles": "C=C(C)C1CC2(C)C(C)CC(O)CC2C(OC(=O)C=C(C)C)C1O", "note": "(stereo unspecified)", "values": [{"measurement": "growth inhibition", "setting": "[1]", "value": 32, "unit": "%"}, {"measurement": "growth inhibition", "setting": "[2]", "value": "82% (active)"}, {"measurement": "growth inhibition", "setting": "at 50.0 µM", "value": 69, "unit": "%"}]}
{"smiles": "O=C(CCl)N1c2ccccc2Sc2c1ccc1ccccc21", "values": [{"measurement": "growth inhibition", "setting": "[1]", "value": 46, "unit": "%"}, {"measurement": "growth inhibition", "setting": "[2]", "value": "90% (active)"}, {"measurement": "growth inhibition", "setting": "at 50.0 µM", "value": "83.4% (active)"}]}
{"smiles": "COc1ccc(OC)c(Cc2cnc3nc(N)nc(N)c3c2C)c1", "values": [{"measurement": "growth inhibition", "setting": "[1]", "value": 18, "unit": "%"}, {"measurement": "growth inhibition", "setting": "[2]", "value": 23, "unit": "%"}, {"measurement": "growth inhibition", "setting": "at 50.0 µM", "value": -1.5, "unit": "%"}]}
{"smiles": "c1ccc2sc(SSN3CC4CCC(CC4)C3)nc2c1", "values": [{"measurement": "growth inhibition", "setting": "[1]", "value": 19, "unit": "%"}, {"measurement": "growth inhibition", "setting": "[2]", "value": "89% (active)"}, {"measurement": "growth inhibition", "setting": "at 50.0 µM", "value": "80.7% (active)"}]}
{"smiles": "Cc1oc2c(C)c3oc(=O)cc(C)c3cc2c1CCl", "values": [{"measurement": "growth inhibition", "setting": "[1]", "value": 47, "unit": "%"}, {"measurement": "growth inhibition", "setting": "[2]", "value": "96% (active)"}, {"measurement": "growth inhibition", "setting": "at 50.0 µM", "value": "90.7% (active)"}]}
{"smiles": "Cc1cc(C)c([I+]c2c(C)cc(C)cc2C)c(C)c1", "values": [{"measurement": "growth inhibition", "setting": "[1]", "value": 16, "unit": "%"}, {"measurement": "growth inhibition", "setting": "[2]", "value": "72% (active)"}, {"measurement": "growth inhibition", "setting": "at 50.0 µM", "value": "71% (active)"}]}
{"smiles": "OC(c1cc2ccc(C(F)(F)F)cc2c2cc(C(F)(F)F)ccc12)C1CCCCN1", "note": "(stereo unspecified)", "values": [{"measurement": "growth inhibition", "setting": "[1]", "value": "97% (active)"}, {"measurement": "growth inhibition", "setting": "[2]", "value": "97% (active)"}, {"measurement": "growth inhibition", "setting": "at 50.0 µM", "value": "85.7% (active)"}]}
{"smiles": "CCN1CCCC(Nc2cc(C)nc(/N=C(/N)Nc3ccc(Cl)c(Cl)c3)n2)C1", "note": "(stereo unspecified)", "values": [{"measurement": "growth inhibition", "setting": "[1]", "value": 57, "unit": "%"}, {"measurement": "growth inhibition", "setting": "[2]", "value": "97% (active)"}, {"measurement": "growth inhibition", "setting": "at 50.0 µM", "value": "83.2% (active)"}]}
{"smiles": "O=C1c2ccccc2C(=O)c2c(O)c(Cl)cc(O)c21", "values": [{"measurement": "growth inhibition", "setting": "[1]", "value": 6, "unit": "%"}, {"measurement": "growth inhibition", "setting": "[2]", "value": 57, "unit": "%"}, {"measurement": "growth inhibition", "setting": "at 50.0 µM", "value": "78% (active)"}]}
{"smiles": "CCN(CC)C(=O)N1CCN(C)CC1", "values": [{"measurement": "growth inhibition", "setting": "at 50.0 µM", "value": "15.2% and -8%"}]}
{"smiles": "Cc1ccc(C2SCC(=O)N2CCN2C(=O)CSC2c2ccc(C)o2)o1", "note": "(stereo unspecified)", "values": [{"measurement": "growth inhibition", "setting": "at 50.0 µM", "value": "13.2% and -12.4%"}]}
{"smiles": "S=c1nc[nH]c2ccccc12", "values": [{"measurement": "growth inhibition", "setting": "at 50.0 µM", "value": "5% and 5.65%"}]}
{"smiles": "CCCCCCCC/C=C\\CCCCCCCCOCC(O)CO", "note": "(stereo unspecified)", "values": [{"measurement": "growth inhibition", "setting": "at 50.0 µM", "value": "-27.6% and -20.8%"}]}
